Data on 7 molecules can be found in ChEMBL document CHEMBL1961873, “Compounds: GSK PKIS; Assays: Nanosyn kinase panel” (2012).

The target in assay [1] is Tyrosine-protein kinase Fyn (Homo sapiens) (UniProt P06241). The settings on record: at 1 µM.
The target of assay [2] is Tyrosine-protein kinase HCK (Homo sapiens) (UniProt P08631). The settings on record: at 0.1 µM.
The target is the same in assay [3]. The settings on record: at 1 µM.
The target in assay [4] is Insulin-like growth factor 1 receptor (Homo sapiens) (UniProt P08069). The settings on record: at 0.1 µM.
Assay [5] has the same target. The settings on record: at 1 µM.
Assay [6] addresses Insulin receptor (Homo sapiens) (UniProt P06213). The settings on record: at 0.1 µM.
Assay [7] has the same target. As to conditions: at 1 µM.
Assay [8] deals with Insulin receptor-related protein (Homo sapiens) (UniProt P14616). As to conditions: at 0.1 µM.
Sequence of Insulin receptor-related protein (Homo sapiens) (P14616 27-742 limits assumed): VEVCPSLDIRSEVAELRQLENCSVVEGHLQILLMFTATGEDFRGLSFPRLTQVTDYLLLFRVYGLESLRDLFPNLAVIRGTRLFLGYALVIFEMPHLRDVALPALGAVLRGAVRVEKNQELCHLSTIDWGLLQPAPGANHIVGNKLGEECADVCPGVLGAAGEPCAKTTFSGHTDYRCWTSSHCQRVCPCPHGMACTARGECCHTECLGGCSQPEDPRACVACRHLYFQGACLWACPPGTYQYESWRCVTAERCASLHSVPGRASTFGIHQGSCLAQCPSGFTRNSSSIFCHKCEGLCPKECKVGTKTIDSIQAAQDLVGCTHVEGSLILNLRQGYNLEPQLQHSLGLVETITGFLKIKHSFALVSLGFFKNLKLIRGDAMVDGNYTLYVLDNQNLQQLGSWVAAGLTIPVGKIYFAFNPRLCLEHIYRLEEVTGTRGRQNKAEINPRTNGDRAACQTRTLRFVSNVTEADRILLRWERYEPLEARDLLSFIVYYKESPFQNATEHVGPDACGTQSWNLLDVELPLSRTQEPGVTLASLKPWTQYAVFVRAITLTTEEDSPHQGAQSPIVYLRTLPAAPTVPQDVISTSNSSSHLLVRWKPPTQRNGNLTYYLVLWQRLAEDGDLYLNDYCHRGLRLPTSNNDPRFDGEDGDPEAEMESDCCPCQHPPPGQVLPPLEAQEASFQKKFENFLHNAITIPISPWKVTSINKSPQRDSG
Sequence of Insulin receptor-related protein (Homo sapiens) (P14616 747-1297 limits assumed): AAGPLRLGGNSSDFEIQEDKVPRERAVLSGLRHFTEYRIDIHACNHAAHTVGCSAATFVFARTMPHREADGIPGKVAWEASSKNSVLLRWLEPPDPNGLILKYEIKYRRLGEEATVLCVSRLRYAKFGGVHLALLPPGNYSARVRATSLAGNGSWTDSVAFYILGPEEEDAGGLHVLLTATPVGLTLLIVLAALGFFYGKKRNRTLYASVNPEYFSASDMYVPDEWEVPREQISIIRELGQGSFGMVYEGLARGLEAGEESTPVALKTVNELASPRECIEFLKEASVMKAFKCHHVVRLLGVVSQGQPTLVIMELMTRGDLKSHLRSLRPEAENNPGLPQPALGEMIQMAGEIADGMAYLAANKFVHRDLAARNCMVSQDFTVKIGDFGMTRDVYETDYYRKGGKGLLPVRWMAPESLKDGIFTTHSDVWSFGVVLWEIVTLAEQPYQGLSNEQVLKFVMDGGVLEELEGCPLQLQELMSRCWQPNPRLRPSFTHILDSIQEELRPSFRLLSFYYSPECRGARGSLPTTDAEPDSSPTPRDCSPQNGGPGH
For assay [9] the target is unchanged. As to conditions: at 1 µM.
The target in assay [10] is T1, Tyrosine-protein kinase ITK/TSK (Homo sapiens) (UniProt Q08881).
T1 sequence (whole entry): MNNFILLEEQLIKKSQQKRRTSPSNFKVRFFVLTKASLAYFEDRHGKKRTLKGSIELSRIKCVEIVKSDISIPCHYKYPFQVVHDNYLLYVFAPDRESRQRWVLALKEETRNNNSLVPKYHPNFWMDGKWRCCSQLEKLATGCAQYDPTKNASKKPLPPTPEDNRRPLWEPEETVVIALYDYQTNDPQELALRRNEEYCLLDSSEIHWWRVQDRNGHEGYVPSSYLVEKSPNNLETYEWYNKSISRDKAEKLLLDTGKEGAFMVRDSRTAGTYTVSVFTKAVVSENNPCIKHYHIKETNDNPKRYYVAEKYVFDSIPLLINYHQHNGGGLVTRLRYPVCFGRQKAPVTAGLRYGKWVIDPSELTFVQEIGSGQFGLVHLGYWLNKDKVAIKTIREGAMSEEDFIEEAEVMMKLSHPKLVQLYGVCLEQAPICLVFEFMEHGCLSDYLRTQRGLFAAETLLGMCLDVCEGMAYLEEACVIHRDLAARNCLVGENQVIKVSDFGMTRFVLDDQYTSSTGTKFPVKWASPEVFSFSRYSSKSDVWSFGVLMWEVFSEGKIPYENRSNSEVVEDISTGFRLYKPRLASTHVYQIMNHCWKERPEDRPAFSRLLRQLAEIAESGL
As to conditions: at 0.1 µM.

Assay [11] has as its target T1, Tyrosine-protein kinase ITK/TSK (Homo sapiens). The settings on record: at 1 µM.
In assay [12] the target is Tyrosine-protein kinase JAK1 (Homo sapiens) (UniProt P23458). As to conditions: at 0.1 µM.
For assay [13] the target is unchanged. As to conditions: at 1 µM.
Assay [14] deals with Tyrosine-protein kinase JAK2 (Homo sapiens) (UniProt O60674). The settings on record: at 0.1 µM.
Sequence of Tyrosine-protein kinase JAK2 (Homo sapiens) (O60674 whole entry): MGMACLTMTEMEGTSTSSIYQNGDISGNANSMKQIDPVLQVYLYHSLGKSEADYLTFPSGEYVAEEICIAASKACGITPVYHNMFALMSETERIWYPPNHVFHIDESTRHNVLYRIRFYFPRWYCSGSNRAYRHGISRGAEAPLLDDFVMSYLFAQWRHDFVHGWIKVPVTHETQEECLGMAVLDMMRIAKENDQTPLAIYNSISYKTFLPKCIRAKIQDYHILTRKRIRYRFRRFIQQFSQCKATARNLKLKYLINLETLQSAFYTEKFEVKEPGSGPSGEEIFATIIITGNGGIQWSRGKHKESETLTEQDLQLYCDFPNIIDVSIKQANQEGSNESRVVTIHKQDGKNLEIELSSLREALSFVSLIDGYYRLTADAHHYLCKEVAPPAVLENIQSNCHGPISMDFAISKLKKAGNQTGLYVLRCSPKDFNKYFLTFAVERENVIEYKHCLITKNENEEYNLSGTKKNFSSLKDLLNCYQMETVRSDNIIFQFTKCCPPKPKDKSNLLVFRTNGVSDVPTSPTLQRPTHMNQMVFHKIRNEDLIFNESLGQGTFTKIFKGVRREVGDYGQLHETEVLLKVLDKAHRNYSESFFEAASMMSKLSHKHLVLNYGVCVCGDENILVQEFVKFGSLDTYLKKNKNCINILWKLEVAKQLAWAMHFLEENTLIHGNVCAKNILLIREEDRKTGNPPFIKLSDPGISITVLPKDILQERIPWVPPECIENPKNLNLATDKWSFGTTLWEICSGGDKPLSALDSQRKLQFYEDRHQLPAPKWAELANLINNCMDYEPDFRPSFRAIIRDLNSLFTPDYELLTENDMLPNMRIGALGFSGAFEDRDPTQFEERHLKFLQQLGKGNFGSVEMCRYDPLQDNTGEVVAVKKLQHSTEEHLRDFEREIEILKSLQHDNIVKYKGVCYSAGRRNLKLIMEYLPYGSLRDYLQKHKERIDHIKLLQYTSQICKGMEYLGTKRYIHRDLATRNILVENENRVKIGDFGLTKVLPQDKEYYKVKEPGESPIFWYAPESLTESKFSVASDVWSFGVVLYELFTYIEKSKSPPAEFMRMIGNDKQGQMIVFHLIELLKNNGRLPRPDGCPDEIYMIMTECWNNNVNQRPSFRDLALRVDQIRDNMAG
Assay [15] shares this target. As to conditions: at 1 µM.
In assay [16] the target is T2, Tyrosine-protein kinase JAK3 (Homo sapiens) (UniProt P52333).
T2 sequence (whole entry): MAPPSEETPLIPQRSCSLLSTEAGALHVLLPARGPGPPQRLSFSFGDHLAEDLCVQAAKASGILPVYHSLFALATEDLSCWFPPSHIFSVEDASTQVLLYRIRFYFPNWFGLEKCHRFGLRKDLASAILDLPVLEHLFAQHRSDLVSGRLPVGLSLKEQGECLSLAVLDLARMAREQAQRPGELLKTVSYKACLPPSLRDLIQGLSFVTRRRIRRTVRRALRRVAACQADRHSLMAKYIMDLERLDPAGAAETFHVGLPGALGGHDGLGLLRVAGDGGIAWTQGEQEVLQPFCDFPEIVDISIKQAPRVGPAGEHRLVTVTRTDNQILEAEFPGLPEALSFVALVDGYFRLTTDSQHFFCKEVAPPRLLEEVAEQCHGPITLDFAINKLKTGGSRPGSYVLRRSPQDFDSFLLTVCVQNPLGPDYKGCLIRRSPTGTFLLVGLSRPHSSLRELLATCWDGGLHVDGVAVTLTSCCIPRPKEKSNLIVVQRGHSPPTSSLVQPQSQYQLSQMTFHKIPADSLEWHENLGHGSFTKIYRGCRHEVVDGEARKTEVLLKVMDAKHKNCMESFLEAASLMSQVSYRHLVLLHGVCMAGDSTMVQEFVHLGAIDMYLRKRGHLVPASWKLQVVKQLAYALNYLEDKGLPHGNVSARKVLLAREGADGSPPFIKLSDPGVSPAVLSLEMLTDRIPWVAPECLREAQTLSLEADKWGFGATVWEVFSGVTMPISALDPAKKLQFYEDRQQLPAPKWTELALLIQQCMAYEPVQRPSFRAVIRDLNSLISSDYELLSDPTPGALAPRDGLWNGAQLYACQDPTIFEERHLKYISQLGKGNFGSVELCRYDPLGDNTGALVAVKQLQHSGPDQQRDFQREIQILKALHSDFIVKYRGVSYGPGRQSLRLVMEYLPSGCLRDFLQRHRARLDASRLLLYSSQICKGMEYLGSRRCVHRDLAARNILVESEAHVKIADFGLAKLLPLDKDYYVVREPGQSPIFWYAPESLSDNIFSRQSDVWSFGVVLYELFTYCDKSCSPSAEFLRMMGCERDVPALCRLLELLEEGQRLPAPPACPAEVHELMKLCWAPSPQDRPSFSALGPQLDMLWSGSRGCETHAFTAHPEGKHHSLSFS
The settings on record: at 0.1 µM.

In assay [17] the target is T2, Tyrosine-protein kinase JAK3 (Homo sapiens). The settings on record: at 1 µM.
Assay [18] has as its target Vascular endothelial growth factor receptor 2 (Homo sapiens) (UniProt P35968). As to conditions: at 0.1 µM.
Assay [19] shares this target. The settings on record: at 1 µM.
The target in assay [20] is Mast/stem cell growth factor receptor Kit (Homo sapiens) (UniProt P10721). The settings on record: at 0.1 µM.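 Note: values are mean inhibition of KIT, from the GSK PKIS dataset.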

Sequence of Vascular endothelial growth factor receptor 2 (Homo sapiens) (P35968 whole entry): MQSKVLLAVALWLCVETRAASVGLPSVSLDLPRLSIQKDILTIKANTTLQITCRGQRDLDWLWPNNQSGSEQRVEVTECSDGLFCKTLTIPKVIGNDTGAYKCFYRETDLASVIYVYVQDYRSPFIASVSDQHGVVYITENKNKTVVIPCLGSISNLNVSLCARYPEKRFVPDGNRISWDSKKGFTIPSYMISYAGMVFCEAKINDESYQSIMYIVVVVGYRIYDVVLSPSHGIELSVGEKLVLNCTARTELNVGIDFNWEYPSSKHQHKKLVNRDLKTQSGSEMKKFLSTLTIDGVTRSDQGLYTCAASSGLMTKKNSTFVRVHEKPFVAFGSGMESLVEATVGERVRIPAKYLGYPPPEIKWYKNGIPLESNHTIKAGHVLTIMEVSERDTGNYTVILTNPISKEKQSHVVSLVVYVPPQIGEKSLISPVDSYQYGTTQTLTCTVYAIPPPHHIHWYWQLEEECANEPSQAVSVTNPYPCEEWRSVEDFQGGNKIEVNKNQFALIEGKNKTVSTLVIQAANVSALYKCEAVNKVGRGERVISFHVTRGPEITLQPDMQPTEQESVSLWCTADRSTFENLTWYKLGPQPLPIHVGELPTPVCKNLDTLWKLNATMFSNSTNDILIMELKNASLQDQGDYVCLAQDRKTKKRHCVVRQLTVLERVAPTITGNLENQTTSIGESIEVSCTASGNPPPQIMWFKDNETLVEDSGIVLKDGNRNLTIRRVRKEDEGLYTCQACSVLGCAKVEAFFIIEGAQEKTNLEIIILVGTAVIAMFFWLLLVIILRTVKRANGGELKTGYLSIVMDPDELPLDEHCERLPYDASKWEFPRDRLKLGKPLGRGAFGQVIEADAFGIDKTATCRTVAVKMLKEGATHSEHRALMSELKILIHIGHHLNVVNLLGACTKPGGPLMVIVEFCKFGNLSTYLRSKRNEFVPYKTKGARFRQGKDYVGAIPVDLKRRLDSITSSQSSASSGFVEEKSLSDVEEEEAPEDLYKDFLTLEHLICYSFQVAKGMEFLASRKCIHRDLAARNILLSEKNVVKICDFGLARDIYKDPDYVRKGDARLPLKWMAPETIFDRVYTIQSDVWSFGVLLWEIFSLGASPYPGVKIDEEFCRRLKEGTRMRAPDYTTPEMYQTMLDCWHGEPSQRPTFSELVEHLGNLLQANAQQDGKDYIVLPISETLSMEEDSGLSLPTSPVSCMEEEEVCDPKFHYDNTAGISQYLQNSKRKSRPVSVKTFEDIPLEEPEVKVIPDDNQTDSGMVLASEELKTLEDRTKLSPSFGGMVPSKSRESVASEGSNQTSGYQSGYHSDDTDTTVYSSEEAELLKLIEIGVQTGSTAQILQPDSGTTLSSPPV
Sequence of Tyrosine-protein kinase HCK (Homo sapiens) (P08631 2-526 limits assumed): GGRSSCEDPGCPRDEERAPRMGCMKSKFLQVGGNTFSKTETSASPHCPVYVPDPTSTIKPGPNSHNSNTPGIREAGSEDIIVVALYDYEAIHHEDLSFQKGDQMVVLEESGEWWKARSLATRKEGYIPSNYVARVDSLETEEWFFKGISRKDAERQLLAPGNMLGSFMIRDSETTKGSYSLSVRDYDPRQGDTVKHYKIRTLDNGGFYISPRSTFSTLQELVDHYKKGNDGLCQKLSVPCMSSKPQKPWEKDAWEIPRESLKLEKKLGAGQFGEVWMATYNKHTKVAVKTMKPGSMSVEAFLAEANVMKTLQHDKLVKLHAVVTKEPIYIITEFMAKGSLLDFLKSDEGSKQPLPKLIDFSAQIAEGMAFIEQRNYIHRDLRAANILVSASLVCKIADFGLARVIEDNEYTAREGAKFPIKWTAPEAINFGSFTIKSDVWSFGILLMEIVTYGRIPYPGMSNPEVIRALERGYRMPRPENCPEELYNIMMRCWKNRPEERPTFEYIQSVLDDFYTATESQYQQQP
Sequence of Tyrosine-protein kinase Fyn (Homo sapiens) (P06241 2-537 limits assumed): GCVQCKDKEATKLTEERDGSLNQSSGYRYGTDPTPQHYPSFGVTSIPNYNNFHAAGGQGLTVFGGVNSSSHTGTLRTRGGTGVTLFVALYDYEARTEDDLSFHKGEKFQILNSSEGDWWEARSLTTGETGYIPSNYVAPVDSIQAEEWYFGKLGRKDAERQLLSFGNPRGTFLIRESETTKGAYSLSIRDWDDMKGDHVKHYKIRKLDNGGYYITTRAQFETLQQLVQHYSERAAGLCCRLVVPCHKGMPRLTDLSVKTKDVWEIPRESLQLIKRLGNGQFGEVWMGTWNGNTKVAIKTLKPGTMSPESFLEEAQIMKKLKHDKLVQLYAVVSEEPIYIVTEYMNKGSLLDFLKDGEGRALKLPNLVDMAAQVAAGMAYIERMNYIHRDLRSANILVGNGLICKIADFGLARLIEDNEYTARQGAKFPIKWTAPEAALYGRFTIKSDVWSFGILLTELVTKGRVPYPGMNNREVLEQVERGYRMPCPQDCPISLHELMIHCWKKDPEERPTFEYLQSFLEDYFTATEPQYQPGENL

`NC(=O)c1ccc(-c2nc(-c3ccccn3)c(-c3ccc4c(c3)OCO4)[nH]2)cc1`: the inhibition – broadly, the drop in the measured response relative to a control, in per cent – in assay [1] was 8.01%; in [2], 3.56%; in assay [3] it was 4.66%; in [4], 1.18%; in [5], 2.2%; in assay [6], 3.26%. The inhibition in assay [7] is 5.06%; in assay [8] it was 3.02%; in assay [9] it was -0.59%; in assay [10] it was 1.2%; in assay [11], 1.43%; in [12], 3.36%. For the same molecule, the inhibition in assay [13] is 8.87%; in assay [14], 1.02%; in assay [15], 1.92%; in assay [16], -1.26%; in assay [17], 0.2%; in assay [18], 2.91%. The values for the inhibition in assay [19] and in assay [20] were 3.09% and 1.09%, respectively.

With `O=C(Nc1n[nH]c2nc(-c3ccco3)c(Br)cc12)C1CC1`, the inhibition was determined as 1.8% in [1]; 5.5% in [2]; 9.03% in [3]; 2.77% in [4]; 3.89% in assay [5]; 3.98% in assay [6]. Besides, the inhibition in assay [8] is 2.25%; in assay [9], 1.49%; in assay [10], 3.8%; in assay [11], 23.7%; in assay [12], 2.41%; in assay [13], -1.14%. Moreover, the inhibition was 1.5% in assay [14]; 1.59% in [15]; -1.04% in [16]; 1.18% in [17]; 5.71% in [18]; 15.5% in assay [19]. Moreover, the inhibition in assay [20] is 6.02%.

Consider `Cc1nn(C)c2cc(N(C)c3ccnc(Nc4cccc(S(N)(=O)=O)c4)n3)ccc12`, for which the inhibition was found to be 28.7% in [1]; 12.8% in [2]; 50.2% in assay [3]; 1.89% in [4]; 7.04% in assay [5]; 8.17% in [6]. The inhibition in assay [7] is 3.38%; in assay [8] it was 0.14%; in [9], 0.9%; in assay [10], 1.53%; in assay [11] it was 8.33%; in assay [12] it was 12.3%. Besides, the inhibition is 54.9% in assay [13]; 7.43% in assay [14]; 59.5% in assay [15]; -0.24% in [16]; 27.3% in assay [17]; 45.4% in assay [18]. Further, the inhibition in assay [19] came to 68.5%; in assay [20] it was 47%.

On to `Nc1ncnc2occ(-c3ccc(NC(=O)Nc4cccc(C(F)(F)F)c4)cc3)c12`, for which the inhibition was 19.9% in assay [1]; 12% in assay [2]; 48.8% in [3]; 14.6% in [4]; 15.5% in assay [5]; 3.28% in assay [6]. Besides, the inhibition in assay [7] was determined as 10.5%; in [8], 2.2%; in assay [9], 5.07%; in assay [10], 0.99%; in assay [11], 12.3%; in assay [12], 0.84%. Moreover, the inhibition is 11.8% in assay [13]; 1.98% in assay [14]; 9.83% in assay [15]; -4.17% in assay [16]; -2.01% in assay [17]; 73.5% in [18]. For the same molecule, the inhibition in assay [19] came out at 77.3%; in assay [20], 94.9%.

Turning to `NS(=O)(=O)c1ccc(N/N=C2\C(=O)Nc3ccc(C(=O)NCCc4c[nH]cn4)cc32)cc1`, the inhibition is 17.2% in assay [1]; 9.6% in assay [2]; 25% in assay [3]; 5.24% in [4]; 17.3% in [5]; 6.5% in assay [6]. Besides, the inhibition came to 32% in assay [7]; 6.49% in assay [8]; 2.5% in assay [9]; 1.78% in assay [10]; 3.56% in [11]; 5.75% in assay [12]. Besides, the inhibition came out at 0.16% in assay [13]; 2.27% in assay [14]; 2.46% in [15]; 0.03% in assay [16]; 3.43% in assay [17]; 12.9% in assay [18]. Besides, the inhibition amounted to 43.3% in assay [19] and 5.68% in assay [20].

`CS(=O)(=O)CCNCc1ccc(-c2ccc3ncnc(Nc4ccc(OCc5ccccc5)c(Cl)c4)c3c2)o1`: the inhibition is 9.03% in [1]; 1.16% in assay [2]; 5.85% in assay [3]; 5.19% in [4]; -0.77% in [5]; 1.79% in assay [6]. Moreover, the inhibition in assay [7] is 1.45%; in assay [8] it was -1.48%; in assay [9] it was -1.47%; in assay [10] it was -0.01%; in assay [11], 1.43%; in assay [12], -0.15%. Also, the inhibition was 1.78% in assay [13]; -0.29% in assay [14]; 1.05% in assay [15]; 0.91% in [16]; 2.44% in [17]; 6.23% in assay [18]. Further, the values for the inhibition in assay [19] and in assay [20] were 14.2% and 2.73%, respectively.

With `NC(=O)c1cccc(Nc2nccc(Nc3cccc4[nH]ncc34)n2)c1`, the inhibition in assay [1] is 96.1%; in assay [2] it was 64%; in assay [3], 84.6%; in [4] it was -0.89%; in assay [5], 15.5%; in assay [6] it was -2.6%. For the same molecule, the inhibition was 16.8% in [7]; -0.86% in assay [8]; 0.93% in assay [9]; -0.33% in assay [10]; 1.1% in assay [11]; 19.6% in assay [13]. Further, the inhibition in assay [14] is 6.75%; in assay [15], 57%; in assay [16] it was 0.54%; in assay [17], 25.2%; in [18], 16.1%; in assay [19], 63.1%. For the same molecule, the inhibition in [20] is 48.5%.
